Assay results reported in PubChem BioAssay (NCATS).
Inconclusive results are not listed. Values without a mark were called inactive. Calls come from the whole dose curve; as a rule, active = well fitted inhibition curve with a large enough effect; inconclusive = small, poorly fitted or top-dose-only effect; inactive = flat fitted curve, though single readings scatter.

Test system: KB-3-1
Test: Cytotoxic Profiling of Annotated Libraries Using Quantitative High-Throughput Screening (AID 1296008); note: nearly all actives have a fitted effect of over 60% in size
Conditions: Five cell lines viability, CellTiter-Glo ATP luminescence, 48-72 h; max response: hits give low values
How it was run: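 Cytotoxicity was measured as CellTiter-Glo ATP luminescence, read after 10 min at room temperature. Compound treatment of the cells lasted 48 or 72 hr at 37 degrees Celsius in a qHTS format.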
% is set by controls: 0 for no effect and ±100 for the full control effect.

How did the max response turn out when `Cc1c(Cl)cccc1Nc1ncccc1C(=O)O` was run?
The max response was 2.98%.

Which max response does the source give for `N[C@H](CC(=O)O)C(=O)O` here?
The max response was 11.5%.

With `CCCc1ccc(C(=O)O)cc1` as the compound, how does the max response read?
The max response was 8.62%.

How did the max response turn out when `CCN(CC)C(=S)S` was run?
The max response was 3.72%.

Which max response does the source give for `CC(C)[C@H](N)C(=O)OCC(CO)OCn1cnc2c(=O)[nH]c(N)nc21` (stereo partly drawn) here?
Its max response is 3.14%.

With `O=P(O)(O)OC[C@H]1O[C@](O)(COP(=O)(O)O)[C@@H](O)[C@@H]1O` as the compound, how does the max response read?
Its max response is 1.63%.

How did the max response turn out when `COc1ccc(C(=O)CCC(=O)O)c2ccccc12` was run?
Its max response is -0.566%.

For `CS(=O)(=O)c1ccc([C@@H](O)[C@@H](COC(=O)CN)NC(=O)C(Cl)Cl)cc1`, which max response is on record?
The max response was -15.1%.

For `CCC(=O)c1ccc2c(c1)N(CCCN1CCN(CCO)CC1)c1ccccc1S2`, which max response is on record?
The max response was -13.4%.

With `CO[C@H]1C=CO[C@@]2(C)Oc3c(C)c(O)c4c(O)c(cc(O)c4c3C2=O)NC(=O)/C(C)=C\C=C/[C@H](C)[C@H](O)[C@@H](C)[C@@H](O)[C@@H](C)[C@H](OC(C)=O)[C@@H]1C` as the compound, how does the max response read?
Its max response is -3.21%.

With `NC[C@@H]1O[C@H](O[C@H]2[C@@H](O)[C@H](O[C@@H]3[C@@H](O)[C@H](N)C[C@H](N)[C@H]3O[C@H]3O[C@H](CO)[C@@H](O)[C@H](O)[C@H]3N)O[C@@H]2CO)[C@H](N)[C@@H](O)[C@@H]1O` as the compound, how does the max response read?
Its max response is 5.13%.

With `CO/N=C(\C(=O)N[C@@H]1C(=O)N2C(C(=O)O)=C(C[N+]3(C)CCCC3)CS[C@H]12)c1csc(N)n1` as the compound, how does the max response read?
The max response was 2.85%.

How did the max response turn out when `OCCOCCOCCO` was run?
The max response was -12.6%.
